ERK AVP block – vasopressin-driven ERK pathway inhibition | HEK293-V1b, vasopressin-stimulated pERK AlphaScreen | Potency, µM (titrated, usually from 57.5 µM), inactives show at the top dose activity, negative = inhibition, hits mostly inhibitors | 72,000 tested, 0.99% active | AID 995; also: % is scaled to controls: 0 for no effect and ±100 for the full control effect; nearly all actives have a fitted effect of over 55% in size
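qHTS, compounds titrated on V1b-expressing HEK293 cells. Preincubation 30 min at 37C, vasopressin 25 nM for 5 min, lysis 10 min, bead incubation 5 hr at room temperature.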
HEK293 cAMP ctrl – counter-screen for TSHR agonists: cAMP increase in parental HEK293; parental HEK293 CNG cAMP sensor, membrane potential fluorescence; AID 938; Potency, µM (top dose mostly 57.1 µM), for the others: at the highest dose activation, hits mostly activators; 73,000 tested, 2.5% active; also: % of control where 0% means no effect; nearly all actives have a fitted effect of over 55% in size
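Parental HEK 293 cells stably expressing a cAMP-gated CNG channel were loaded with membrane potential dye containing 100 uM RO 20-1724 for 60 min. Compound added for 30 min; depolarization read as fluorescence intensity at 590 nm.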
CRE-bla Fsk – CRE-bla signaling modulation under forskolin stimulation. CHO CRE-bla reporter (cAMP response element driving beta-lactamase), forskolin EC10, beta-lactamase ratio. Potency, µM (top dose mostly 38.2 µM), for inactives: at the highest dose activity change, negative = inhibition, usual class: activators. 71,000 tested, 2.5% active; active = well fitted activation curve with a large enough effect in the signal ratio, with a control signal flat, not every such curve was filed as active; inconclusive = small, poorly fitted or top-dose-only effect, or effect the other way, or a change in a side signal; the % refers to the signal ratio; also: % of control where 0% means no effect
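qHTS titration format; CRE-bla CHO reporter; stimulus EC10 NKH 477, a water-soluble forskolin. Read: CCF4 460/530 nm ratio. Potency expressed as AC50 for activators or inhibitors.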
TSHR ag – activates the human thyroid stimulating hormone receptor. HEK293-CNG-TSHR cells (CNG channel as cAMP sensor), membrane potential dye, cAMP. Potency, µM (series often up to 57.1 µM), inactives show at the highest dose activation, actives largely listed as activators. 73,000 tested, 0.48% active; active = well fitted activation curve with a large enough effect in the main read-out, with a control signal flat, not every such curve was filed as active; inconclusive = small, poorly fitted or top-dose-only effect, or a change in a side signal; inactive = no such curve, though single readings can be large or run the other way; % of control where 0% means no effect;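 also: the control signal comes from parental cells without the receptor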
Target sequence (P16473 whole entry, looked up): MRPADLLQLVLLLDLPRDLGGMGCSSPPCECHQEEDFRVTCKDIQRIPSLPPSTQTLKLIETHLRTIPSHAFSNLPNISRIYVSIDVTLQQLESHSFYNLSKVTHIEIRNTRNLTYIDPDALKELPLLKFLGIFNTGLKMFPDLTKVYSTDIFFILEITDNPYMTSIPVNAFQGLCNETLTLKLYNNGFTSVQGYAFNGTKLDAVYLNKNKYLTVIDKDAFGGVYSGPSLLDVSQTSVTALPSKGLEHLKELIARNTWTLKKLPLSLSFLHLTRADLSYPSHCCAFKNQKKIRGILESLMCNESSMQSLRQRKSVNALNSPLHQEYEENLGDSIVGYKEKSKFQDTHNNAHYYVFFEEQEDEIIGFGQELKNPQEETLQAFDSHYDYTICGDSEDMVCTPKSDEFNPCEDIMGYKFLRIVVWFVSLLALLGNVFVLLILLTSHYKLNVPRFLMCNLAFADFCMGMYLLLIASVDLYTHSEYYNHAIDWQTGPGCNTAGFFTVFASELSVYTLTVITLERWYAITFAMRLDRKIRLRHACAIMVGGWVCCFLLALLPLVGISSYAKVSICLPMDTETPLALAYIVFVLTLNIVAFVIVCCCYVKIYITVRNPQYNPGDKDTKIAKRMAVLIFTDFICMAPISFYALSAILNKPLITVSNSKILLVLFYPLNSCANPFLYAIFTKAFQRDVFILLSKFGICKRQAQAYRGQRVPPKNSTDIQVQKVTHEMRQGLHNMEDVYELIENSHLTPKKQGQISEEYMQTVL
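HEK 293 cells stably expressing TSHR and a modified CNG channel, with CNG-only parental cells as counterscreen, were preloaded 60 min at room temperature with membrane potential dye containing 100 uM RO 20-1724. Compound exposure was 30 min, and depolarization was read as fluorescence at 590 nm.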
An asterisk follows results filed as active; ? = inconclusive; / = not tested or not shown; [ ] = dose if it differs, or a comment. This is a sample that favours compounds with a hit; in the whole collection about 6% have one here. Unless noted, calls follow the shape of the dose curve; as a rule, active = well fitted curve in the direction sought with a large enough effect; inconclusive = small, poorly fitted or top-dose-only effect, or another doubt; inactive = no such curve, though single readings can be large; an effect the other way counts as inactive or inconclusive. Potency is read from the fitted curve at half-maximal effect.

SMILES	ERK AVP block	HEK293 cAMP ctrl	CRE-bla Fsk	TSHR ag
COC1CCC(C(=O)c2ccc3nc4c(cc3c2)CCCO4)CC1 (centres undefined)	-17%	20%	/	15%
COCCn1c(=O)c(-c2ccc(OC)cc2)nc2cnc(Oc3ccc(OC)cc3)nc21	-10%	?	?	?
c1ccc(CCCNc2ncnc3nc[nH]c23)cc1	/	?	7.9µM*	?
c1ccc2c[n+](Cc3ccnc4ccccc34)ccc2c1	12%[11.5 µM]	2%[11.4 µM]	8%[7.6 µM]	0%[11.4 µM]
CCOC(=O)CCN1C(=O)[C@H]2[C@H]3[C@H](O)[C@H](O)C/C(=N/NC(=O)OCC)[C@H]3CC[C@@H]2C1=O	6%[11.5 µM]	6%[11.4 µM]	/	3%[11.4 µM]
Cc1cc(C)c2nc(N3CCN(C)CC3)c(C#N)cc2c1	-5%	13µM*	3%	?
COc1cccc(-c2nn(C)c3sc(C(=O)N4CCOCC4)cc23)c1	4%	3%	10µM*	4%
CCC(Oc1ccccc1)C(=O)Nc1ccccc1OC (centres undefined)	25%	32µM*	2%	?
COc1cccc2sc(Nc3nnc(-c4ccccc4Cl)o3)nc12	/	11%	5µM*	-8%
Cc1oc(-c2nc3ccccc3n2C)cc1C(=O)c1ccccc1	-29%	25µM*	?	?
CC1=CC(C)(C)N(C(=O)c2ccccc2)c2ccccc21	61%	?	1%	?
CCCCc1c2ccccc2nc2[nH]c3ccccc3c12	9%	13µM*	5µM*	?
Cc1cc(C(=O)CSc2nnnn2-c2ccccc2)c(C)n1CC1CCCO1 (centres undefined)	-4%	25µM*	3%	?
O=C(O)[C@@H]1[C@@H](C(=O)NCc2ccccn2)[C@@H]2C=C[C@@H]1O2	-17%[11.5 µM]	-14%[11.4 µM]	8%[7.6 µM]	3%[11.4 µM]
O=C(NC1CCCCC1)C(c1ccncc1)N(C(=O)Cn1nnc(-c2cccs2)n1)C1CCCC1 (centres undefined)	7%	?	-5%	?
CCn1cc(SCC(=O)Nc2cc(C)on2)c2ccccc21	/	5%	-7%	-5%[11.4 µM]
COC(=O)c1cnn2c(C)c(Cc3cccc(F)c3)c(C)nc12	?	7%	13µM*	14%
CCSc1nc(-c2ccco2)ccc1C#N	-14%	-2%	-2%	/
CC(=O)c1c(C(C)=O)c(C)n(Cc2ccc3c(c2)OCO3)c1C	-21%	13µM*	20%	?
Cc1cc(NC(=O)CSc2ccc3nnc(-c4cccs4)n3n2)no1	/	9%	10µM*	-6%
Cc1noc(C)c1CSc1ccccc1C(=O)N1CCN(c2ccccc2)CC1	5%	21%	-11%	3.2µM*
Clc1ccc(-n2nnnc2-c2ccccc2)cc1Cl	17%	25µM*	26%	?
CC(C)CO/N=C1/[C@H]2O[C@@H]2[C@@H](O)[C@H]2[C@H]1CCn1c(=O)n(C)c(=O)n12	1%[11.5 µM]	1%[11.4 µM]	/	-1%[11.4 µM]
CCCc1ccc(Oc2cn[nH]c2-c2ccc(O)cc2O)cc1	?	-3%[11.4 µM]	?	-13%[11.4 µM]
CCCCCCCCCCCCCCCCCC(=O)NC[C@@H](COP(=O)([O-])OCC[N+](C)(C)C)OCC	31%	-2%	?	27%
SMILES	ERK AVP block	HEK293 cAMP ctrl	CRE-bla Fsk	TSHR ag
O=c1cnc2cnc(Oc3ccccc3)nc2n1CCc1ccccc1	-11%	1.6µM*	?	?
CC(C)=CCC/C(C)=C/CO/N=C1/C[C@@H](O)[C@@H](O)[C@@H]2[C@@H]3C(=O)N([C@@H](C)c4ccccc4)C(=O)[C@H]3CC[C@@H]12	13%[11.5 µM]	-9%[11.4 µM]	/	-6%[11.4 µM]
N#CCSc1ncnc2sc3c(c12)CCC3	-21%	10%	13%	28%
Cc1ccccc1Cn1nc(C)c(NC(=O)c2cc3nc(-c4ccco4)cc(C(F)(F)F)n3n2)c1C	-15%	-7%	2.5µM*	8%
Cc1cc(Nc2cccc(F)c2)nc(-c2ccccc2O)n1	7.9µM*	-39%	?	?
COC(=O)C(c1ccccc1Cl)N1CCc2sccc2C1 (centres undefined)	4%	/	/	/
CC(=O)OC[C@@H]1O[C@H](CCO/N=C(\C)CCN2CCc3nc(-c4ccccc4)c(-c4ccccc4)cc3C2)C=C[C@@H]1OC(C)=O	-4%[11.5 µM]	-1%[11.4 µM]	/	0%[11.4 µM]
COC(=O)N1CCC[C@@]2(CCN(Cc3cc(C(F)(F)F)cc(C(F)(F)F)c3)C2)C1	6%	2%	-6%	7%
Clc1ccc(OCc2nnc(SCc3nc4ccccc4[nH]3)n2Cc2ccco2)cc1	20µM*	28%	-1%	22%
Nc1ccc(S(=O)(=O)NCCS(=O)(=O)O)cc1	-5%[11.5 µM]	8%[11.4 µM]	-3%[7.6 µM]	-1%[11.4 µM]
COc1ccc(Cn2c3nc4ccccc4nc3c3c(=O)n(Cc4ccco4)cnc32)cc1	-9%	20%	13µM*	9%
COc1cc(OC)cc([C@H](CNc2ncnc3c2ncn3[C@@H]2O[C@@H](CO)[C@H](O)[C@@H]2O)c2ccccc2C)c1	/	4%	5%	/
Cc1nc2sc3c(c2c2nnc(SCC(=O)NCc4ccco4)n12)CCCC3	-19%	?	13µM*	?
COc1ccc2c(Cc3c4ccccc4cc4ccccc34)cncc2c1O	-11%[11.5 µM]	-10%[11.4 µM]	15%[7.6 µM]	0%[11.4 µM]
CN(Cc1ccco1)c1ncnc2ccc(-c3ccc4c(c3)OCO4)cc12	?	16µM*	?	?
O=c1cnc2cnc(N3CCOCC3)nc2n1Cc1cccs1	12%	?	?	?
COc1ccc2[nH]cc(CCNc3ncncc3-c3ccccc3OC)c2c1	-14%	3.2µM*	13%	?
N#CCCn1c(=O)c(-c2ccccc2)nc2cnc(Nc3ccccc3)nc21	?	10µM*	?	?
C[C@H](C(=O)c1ccncc1)c1ccccn1	-2%[11.5 µM]	6%[11.4 µM]	0%[7.6 µM]	-2%[11.4 µM]
Cc1nc(NC2CCCCC2)c2nc(-c3ccccc3)n(CCCN(C)C)c2n1	6%	?	-1%	?
CCC(C)NC(=O)c1c(N)n(/N=C/c2ccccn2)c2nc3ccccc3nc12 (centres undefined)	-19%	19%	2.5µM*	11%
COc1ccc2cc3cc(C(=O)NCCc4ccc(OC)c(OC)c4)oc3nc2c1	13%	18%	3.2µM*	13%
COc1ccc(N2CCN(C(=O)c3ccc4nc(N5CCCCC5)sc4c3)CC2)cc1	?	-2%	7%	-3%
CCCCCc1c(O)c2ccccc2[nH]c1=O	-5%	11%	-2%	4%
Cc1cc2ccccc2c[n+]1CC(O)C[n+]1cc2ccccc2cc1C	-12%[11.5 µM]	5%[11.4 µM]	17%[7.6 µM]	-8%[11.4 µM]
Cc1ccc(C)c2nc(N3CCCC3)c(C#N)cc12	-2%	?	10µM*	?
Cc1nnc(SCC(=O)Nc2sccc2C(N)=O)n1Cc1ccccc1	14%	-2%	?	-1%
COc1ccc(C(=O)Nc2ccc(Cl)cc2C(=O)NCc2ccco2)cc1OC	-27%	25µM*	?	?
COc1ccc(N2CCN(C(=O)CSc3nnc(C)c(=O)[nH]3)CC2)cc1	18%	1.3µM*	-11%	?
O=C(O)C/C(=C\c1ccccc1)C(=O)O	2%[11.5 µM]	-2%[11.4 µM]	5%[7.6 µM]	-4%[11.4 µM]

Screens: PubChem BioAssay, National Center for Advancing Translational Sciences (NCATS)
